The values that follow come from PubChem BioAssay (Tox21).

Assay [1] concerns the target Progesterone receptor (Homo sapiens) (UniProt P06401). Description: qHTS assay to identify small molecule agonists of the progesterone receptor (PR) signaling pathway (AID 1346784; calls by dose curve; also: nearly all actives have a fitted effect of over 30% in size). Summed up: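 The screen uses PR-UAS-bla HEK 293T cells in charcoal-stripped serum (2%). Compounds are applied for 16 hr at 37C after a 6 hr pre-incubation, and reporter activity is detected with a FRET beta-lactamase substrate after 2 hr at room temperature.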
Background: In qHTS, concentration-response curves come from the screen itself.

Assay [2] has the same target. The assay can be described thus: qHTS assay to identify small molecule antagonists of the progesterone receptor (PR) signaling pathway (AID 1346795; active = well fitted inhibition curve with a large enough effect in the signal ratio in the repeat runs, not every such curve was filed as active; the % refers to the signal ratio; also: potency is read from the fitted curve at half-maximal effect). The procedure, abridged: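 After 6 hr plating at 37C in 2% stripped-serum medium, PR-UAS-bla HEK293T cells got compounds, then 1 nM R5020. Sixteen hours later, LiveBLAzer substrate was applied for 2 hr at room temperature and fluorescence was recorded.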

Assay [3] in a line: qHTS assay to identify small molecule antagonists of the progesterone receptor (PR) signaling pathway - cell viability counter screen (AID 1346798). Also: series mostly up to about 92 µM; nearly all actives have a fitted effect of over 50% in size. Summed up:
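Viability was determined by ATP-based luminescence (CellTiter-Glo) in PR-UAS-bla HEK293T cells cultured in 2% charcoal-stripped serum and incubated 16 hr with compounds under R5020 stimulation.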

A short description of assay [4]: qHTS assay to identify small molecule agonists of the progesterone receptor (PR) signaling pathway - cell viability counter screen (AID 1346799; calls by dose curve; also: nearly all actives have a fitted effect of over 45% in size; also: potency is read from the fitted curve at half-maximal effect). The procedure, abridged: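 Viability was scored by ATP luminescence (CellTiter-Glo, 30 min, room temperature) in the same wells used for the reporter readout, after 16 hr compound exposure of PR-UAS-bla HEK293T cells.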

Assay [5] in a line: qHTS assay to identify small molecule antagonists of the TGF-beta/Smad signaling pathway - cell viability counter screen (AID 1346824). Also: nearly all actives have a fitted effect of over 50% in size. Summed up:
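Cytotoxicity counter-screen run in the same wells as the beta-lactamase Smad reporter read: CellTiter-Glo luminescence after 30 min at room temperature. HEK 293T SBE-bla cells had 5 hr compound exposure at 37 C with TGF-beta1 (0.25 ng/mL stock).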

Assay [6] is described as follows: qHTS assay to identify small molecule agonists of the TGF-beta/Smad signaling pathway (AID 1346859; active = well fitted activation curve with a large enough effect in the signal ratio in the repeat runs, not every such curve was filed as active; the % refers to the signal ratio; also: potency is read from the fitted curve at half-maximal effect; as to activation: series mostly up to about 77 µM). The procedure, abridged:
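Dual-wavelength fluorescence (460/530 nm emission) quantified beta-lactamase expression under the Smad binding element in HEK 293T cells following 5 hr compound treatment at 37 C.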

Assay [7] can be described thus: Human pregnane X receptor (PXR) small molecule agonists, qHTS cell viability counter screen (AID 1346977). Also: nearly all actives have a fitted effect of over 50% in size. Also: potency is read from the fitted curve at half-maximal effect. Summed up:
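HepG2 cells stably carrying the PXR-Luc reporter are cultured with 5% charcoal-stripped FBS and treated with compounds for 24hr. CellTiter-Fluor is added at 23hr and fluorescence is read after 1hr.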

The nature of assay [8]: Caspase-3/7 induction in HepG2 cells by small molecules, qHTS assay (AID 1346978). Also: nearly all actives have a fitted effect of over 15% in size. The procedure, abridged:
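Caspase-3/7 induction was measured by Caspase-Glo 3/7 luminescence (30 min, room temperature) after a 17 hr compound exposure of wild-type HepG2 cells seeded at 2,000 per well and pre-incubated 5 hr.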

Assay [9] in a line: Caspase-3/7 induction in CHO-K1 cells by small molecules, qHTS cell viability counter screen (AID 1346979). Also: nearly all actives have a fitted effect of over 35% in size. Also: potency is read from the fitted curve at half-maximal effect. The procedure, abridged:
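Seeding: 1,500 CHO-K1 cells/well. Rest: 5hr, 37C. Treatment: compounds in DMSO, 16hr. Read: CellTiter-Fluor, 1hr, fluorescence.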

Assay [10] can be described thus: Caspase-3/7 induction in CHO-K1 cells by small molecules, qHTS assay (AID 1346980). Also: nearly all actives have a fitted effect of over 15% in size. Also: potency is read from the fitted curve at half-maximal effect. Summed up:
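Luminescent Caspase-Glo 3/7 read (30min, room temperature) quantified apoptosis induction. Cells were wild-type CHO-K1, treated with compound for 17hr at 37 C and 5% CO2.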

Assay [11] in a line: Caspase-3/7 induction in HepG2 cells by small molecules, qHTS cell viability counter screen (AID 1346981). Also: nearly all actives have a fitted effect of over 30% in size. Also: potency is read from the fitted curve at half-maximal effect. Summed up: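 Counter screen for cytotoxicity: HepG2 exposed 16 hr to compounds, then CellTiter-Fluor viability signal (fluorescence, 1 hr reagent incubation).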
Assay [12] has as its target Nuclear receptor subfamily 1 group I member 2 (Homo sapiens) (UniProt O75469). Description: Human pregnane X receptor (PXR) small molecule agonists, qHTS assay (AID 1346982). Also: nearly all actives have a fitted effect of over 35% in size. Also: potency is read from the fitted curve at half-maximal effect. The procedure, abridged:
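Luminescence (ONE-Glo, 30 min RT) after 24 hr compound exposure of PXR-Luc HepG2 cells; cells rested 5 hr post-plating in 5% charcoal-stripped FBS medium.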

Assay [13] deals with Cytochrome P450 2D6 (Homo sapiens) (UniProt P10635). Description: Cytochrome P450 Family 2 Subfamily D Member 6 (CYP2D6) small molecule antagonists: luciferase reporter qHTS assay (AID 1671196). Also: nearly all actives have a fitted effect of over 50% in size. Also: potency is read from the fitted curve at half-maximal effect. Summed up:
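Inhibition of CYP2D6 was gauged by loss of luminescence, since light produced tracks the luciferin generated from a proluciferin substrate. A 10 min room-temperature preincubation preceded 1 h NADPH-supported turnover.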
Background: A reporter such as luciferase makes a cellular process visible.

Assay [14] has as its target Cytochrome P450 2C19 (Homo sapiens) (UniProt P33261). Description: Cytochrome P450 Family 2 Subfamily C Member 19 (CYP2C19) small molecule antagonists: luciferase reporter qHTS assay (AID 1671197). Also: nearly all actives have a fitted effect of over 65% in size. Also: potency is read from the fitted curve at half-maximal effect. Summed up: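 Enzyme-substrate mix with proluciferin substrate (P450-Glo CYP2C19 system) preincubated with compounds 10 min at room temperature; NADPH regeneration solution added, 37C for 1 h; detection reagent stops reaction, luminescence read after 20 min. Ketoconazole positive control.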

Assay [15] can be described thus: qHTS assay to identify small molecule agonists of the TGF-beta/Smad signaling pathway - cell viability counter screen (AID 1346829). Also: top concentration of the series differs between compounds; nearly all actives have a fitted effect of over 45% in size. The procedure, abridged:
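CellTiter-Glo luminescence readout; SBE-bla HEK 293T cells, overnight plating, compound 5 hr at 37 C/5% CO2, then bla substrate 2 hr RT, then CellTiter-Glo 30 min RT.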

For assay [16], the target named is Thyrotropin-releasing hormone receptor (Homo sapiens) (UniProt P34981). Description: qHTS assay to identify small molecule antagonists of the thyrotropin-releasing hormone receptor (TRHR) signaling pathway (AID 1346877; active = well fitted inhibition curve with a large enough effect in the repeat runs, not every such curve was filed as active; also: series mostly up to about 51 µM). Summed up: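 In this cell-based calcium flux format, HEK293 cells expressing TRHR received test compound for 5 min before the agonist TRH (1 nM final). Dye loading lasted 2 h at 37 °C.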
Sequence of Thyrotropin-releasing hormone receptor (Homo sapiens) (P34981 whole entry, looked up): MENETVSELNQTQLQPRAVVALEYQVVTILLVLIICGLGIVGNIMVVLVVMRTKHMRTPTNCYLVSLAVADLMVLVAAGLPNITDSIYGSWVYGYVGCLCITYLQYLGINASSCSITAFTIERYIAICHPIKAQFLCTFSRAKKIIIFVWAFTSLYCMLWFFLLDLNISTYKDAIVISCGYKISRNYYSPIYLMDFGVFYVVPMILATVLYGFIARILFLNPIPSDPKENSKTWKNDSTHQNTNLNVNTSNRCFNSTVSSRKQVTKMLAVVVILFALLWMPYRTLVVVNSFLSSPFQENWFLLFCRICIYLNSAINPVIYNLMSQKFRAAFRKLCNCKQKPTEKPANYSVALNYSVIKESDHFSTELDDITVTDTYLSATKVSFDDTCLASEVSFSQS

The target is the same in assay [17]. The assay can be described thus: qHTS assay to identify small molecule agonists of the thyrotropin-releasing hormone receptor (TRHR) signaling pathway (AID 1346891; calls by dose curve; also: series mostly up to about 58 µM). The procedure, abridged: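 Kinetic fluorescence (3 min, 1 s intervals) reported intracellular calcium after compound transfer onto TRHR-Hek293 cells pre-loaded with dye for 2 h at 37 °C.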
The target of assay [18] is Nuclear receptor subfamily 1 group I member 2 (Rattus norvegicus) (UniProt Q9R1A7). The assay can be described thus: Rat pregnane X receptor (rPXR) activation by small molecules, qHTS assay (AID 1346983). Also: nearly all actives have a fitted effect of over 20% in size. The conditions noted are these: rPXR luciferase reporter cells, One-Glo luminescence, 24 h; stronger effect = higher value. Summed up: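 Luminescent readout (One-Glo luciferase, 30 min room temperature) followed 24 hr compound treatment at 37 C of rPXR cells plated 2,000 per well and preincubated 5hr; qHTS format with compounds delivered in DMSO.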
Sequence of Nuclear receptor subfamily 1 group I member 2 (Rattus norvegicus) (Q9R1A7 whole entry, looked up): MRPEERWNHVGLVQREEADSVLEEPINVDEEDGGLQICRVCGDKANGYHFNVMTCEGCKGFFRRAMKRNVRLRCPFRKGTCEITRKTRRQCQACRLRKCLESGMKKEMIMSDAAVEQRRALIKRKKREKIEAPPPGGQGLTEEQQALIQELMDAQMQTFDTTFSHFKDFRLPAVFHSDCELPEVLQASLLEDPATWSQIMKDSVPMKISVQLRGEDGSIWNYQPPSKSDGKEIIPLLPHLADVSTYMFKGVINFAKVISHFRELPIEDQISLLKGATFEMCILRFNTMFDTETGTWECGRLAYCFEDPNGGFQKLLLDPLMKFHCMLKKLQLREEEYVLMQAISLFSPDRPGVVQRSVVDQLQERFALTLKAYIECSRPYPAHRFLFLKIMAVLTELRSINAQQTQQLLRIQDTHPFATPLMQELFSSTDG

SMILES strings stand for the structures. “And” between values parts separate entries of the source, which are not always exact repeats. Equal values may be shown once. Records with an inconclusive call do not appear. Some compounds were tested as several samples or in several runs, with calls that do not always agree. The source made the active and inactive calls. Unless noted, calls follow the shape of the dose curve; as a rule, active = well fitted curve in the direction sought with a large enough effect in the repeat runs; inconclusive = weak or mixed curves; inactive = no such curve, though single readings can be large; an effect the other way counts as inactive or inconclusive.
% is scaled to controls: 0 for no effect and ±100 for the full control effect.

Sequence of Progesterone receptor (Homo sapiens) (P06401 whole entry, looked up): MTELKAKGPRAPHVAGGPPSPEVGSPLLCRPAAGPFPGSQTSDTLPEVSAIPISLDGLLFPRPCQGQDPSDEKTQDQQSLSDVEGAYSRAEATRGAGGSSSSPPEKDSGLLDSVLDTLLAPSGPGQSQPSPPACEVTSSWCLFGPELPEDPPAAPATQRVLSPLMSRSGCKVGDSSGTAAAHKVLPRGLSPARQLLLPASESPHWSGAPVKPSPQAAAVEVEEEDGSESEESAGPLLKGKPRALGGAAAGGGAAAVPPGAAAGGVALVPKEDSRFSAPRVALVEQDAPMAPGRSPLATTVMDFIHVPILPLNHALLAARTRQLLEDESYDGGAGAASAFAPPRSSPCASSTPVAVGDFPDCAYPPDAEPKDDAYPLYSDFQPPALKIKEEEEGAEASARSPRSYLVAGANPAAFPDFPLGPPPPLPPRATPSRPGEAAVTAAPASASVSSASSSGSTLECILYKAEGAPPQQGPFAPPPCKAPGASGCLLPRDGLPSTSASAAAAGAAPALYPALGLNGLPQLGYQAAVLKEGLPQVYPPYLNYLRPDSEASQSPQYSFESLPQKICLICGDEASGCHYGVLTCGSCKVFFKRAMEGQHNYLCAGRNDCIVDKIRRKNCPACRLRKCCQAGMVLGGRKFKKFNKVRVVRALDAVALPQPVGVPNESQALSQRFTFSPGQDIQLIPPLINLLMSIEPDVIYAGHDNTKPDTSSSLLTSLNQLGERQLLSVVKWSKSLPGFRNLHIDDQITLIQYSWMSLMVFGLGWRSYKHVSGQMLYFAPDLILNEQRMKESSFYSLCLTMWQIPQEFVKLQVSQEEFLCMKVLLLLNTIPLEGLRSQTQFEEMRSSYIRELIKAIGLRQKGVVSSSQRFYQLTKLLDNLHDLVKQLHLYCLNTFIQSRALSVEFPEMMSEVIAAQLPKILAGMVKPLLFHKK
Sequence of Cytochrome P450 2C19 (Homo sapiens) (P33261 whole entry, looked up): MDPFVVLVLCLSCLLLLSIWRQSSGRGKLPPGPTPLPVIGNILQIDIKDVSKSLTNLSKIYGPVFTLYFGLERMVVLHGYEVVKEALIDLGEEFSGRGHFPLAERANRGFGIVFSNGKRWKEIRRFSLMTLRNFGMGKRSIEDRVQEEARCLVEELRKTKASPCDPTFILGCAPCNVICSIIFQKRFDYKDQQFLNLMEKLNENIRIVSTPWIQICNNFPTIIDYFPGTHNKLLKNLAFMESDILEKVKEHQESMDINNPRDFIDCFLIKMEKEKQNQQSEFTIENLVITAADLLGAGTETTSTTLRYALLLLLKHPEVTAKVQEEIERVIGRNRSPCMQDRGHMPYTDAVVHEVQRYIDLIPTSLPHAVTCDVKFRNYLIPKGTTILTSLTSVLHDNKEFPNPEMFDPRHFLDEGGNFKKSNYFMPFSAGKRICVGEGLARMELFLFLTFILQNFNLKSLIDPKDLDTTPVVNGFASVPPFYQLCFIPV
Sequence of Nuclear receptor subfamily 1 group I member 2 (Homo sapiens) (O75469 whole entry, looked up): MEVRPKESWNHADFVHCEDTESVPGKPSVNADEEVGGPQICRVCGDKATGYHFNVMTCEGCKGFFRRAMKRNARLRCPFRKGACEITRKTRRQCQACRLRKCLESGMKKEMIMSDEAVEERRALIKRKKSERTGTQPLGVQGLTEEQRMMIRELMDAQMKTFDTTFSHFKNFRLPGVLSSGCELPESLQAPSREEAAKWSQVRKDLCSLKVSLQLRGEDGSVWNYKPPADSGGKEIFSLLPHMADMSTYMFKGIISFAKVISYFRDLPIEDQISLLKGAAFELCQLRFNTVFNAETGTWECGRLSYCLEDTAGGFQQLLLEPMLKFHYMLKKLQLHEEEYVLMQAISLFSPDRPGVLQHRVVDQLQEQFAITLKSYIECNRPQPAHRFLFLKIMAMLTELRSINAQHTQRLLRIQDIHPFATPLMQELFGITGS
Sequence of Cytochrome P450 2D6 (Homo sapiens) (P10635 whole entry, looked up): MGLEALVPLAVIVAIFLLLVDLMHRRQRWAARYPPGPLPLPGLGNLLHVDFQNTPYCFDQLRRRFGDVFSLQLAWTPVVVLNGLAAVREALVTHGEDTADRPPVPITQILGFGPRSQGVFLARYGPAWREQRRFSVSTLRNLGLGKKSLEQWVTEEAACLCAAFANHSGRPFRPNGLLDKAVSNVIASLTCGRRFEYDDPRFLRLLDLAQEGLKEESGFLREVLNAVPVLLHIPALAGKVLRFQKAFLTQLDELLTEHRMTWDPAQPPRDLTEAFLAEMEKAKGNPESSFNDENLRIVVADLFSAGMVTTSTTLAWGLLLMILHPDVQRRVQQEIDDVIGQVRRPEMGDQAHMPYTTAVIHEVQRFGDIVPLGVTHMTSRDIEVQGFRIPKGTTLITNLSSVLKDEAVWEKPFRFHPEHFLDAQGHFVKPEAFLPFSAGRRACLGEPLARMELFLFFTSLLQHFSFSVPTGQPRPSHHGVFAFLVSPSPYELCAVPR

Consider `Cc1nnc(NS(=O)(=O)c2ccc(N)cc2)s1`, for which the Potency entry in [1], in assay [2], in [3], in [4], in assay [5] and in [6] was “inactive” each time. The Potency entry in assay [7], in [8], in assay [9], in [10], in assay [11] and in assay [12] was “inactive” each time. The Potency entry in [13] is “inactive”. Besides, the Potency in [14] is 39.8 µM (active).

`c1cnc2c(c1)ccc1cccnc12`: the Potency entry in assay [1], in [5], in assay [15], in assay [6], in [8] and in [11] was “inactive” in each case. The Potency in assay [2] was 309 nM (active) and 306 nM (active); in assay [7], 1.26 µM (active); in assay [9], 4.37 µM (active) and 6.11 µM (active) and 9.69 µM (active); in [10] it was 978 nM (active) and 1.37 µM (active) and inactive; in assay [12] it was 2.76 µM (active) and 10.9 µM (active) and 24.3 µM (active); in assay [14], 10.1 µM (active) and 8.94 µM (active) and 10 µM (active).

As to `CC(=O)c1nccs1`, the Potency entry in assay [1], in assay [2], in [3], in [4], in assay [5] and in assay [6] was “inactive” in each case. Also, the Potency entry in assay [16], in [8], in assay [9], in assay [10], in assay [11] and in [12] was “inactive” in each case. In addition, the Potency entry in assay [13] was “inactive”. Also, in assay [17], the outcome was inactive. Also, in assay [14], the Potency was 26.1 µM (active) and inactive.

For the compound `CC1=CC(=O)CC(C)(C)C1`, the Potency entry in [1], in assay [2], in [5], in [6], in assay [16] and in [8] was “inactive” in each case. The Potency result in assay [9], in assay [10], in assay [11] and in assay [13] was “inactive” in each case. Moreover, the Potency in assay [4] is 19.9 µM (active); in assay [12], 62.9 µM (active) and inactive; in assay [14] it was 18.4 µM (active) and inactive. The compound was called inactive in assay [17].

Turning to `NC(N)=S`, the Potency result in assay [1], in assay [2], in assay [3], in assay [4], in assay [5] and in assay [6] was “inactive” throughout. Also, the Potency entry in assay [16], in assay [7], in [8], in assay [9], in assay [10] and in assay [11] was “inactive” each time. Moreover, the Potency entry in assay [12] and in [13] was “inactive” in each case. The compound was called inactive in assay [17]. Also, in assay [14], the Potency was 39.1 µM (active).

Regarding `NC1CCCCC1N` (stereo unspecified), the Potency result in assay [1], in [2], in assay [3], in assay [4], in assay [5] and in assay [6] was “inactive” each time. Moreover, the Potency entry in assay [8], in assay [9], in assay [10] and in [11] was “inactive” each time.

In the case of `CC1(C)C(=O)N(Cl)C(=O)N1Cl`, the Potency result in [1], in assay [2], in [3], in assay [4], in assay [5] and in [6] was “inactive” each time. Moreover, the Potency result in assay [16], in assay [7], in [8], in assay [9], in assay [10] and in assay [11] was “inactive” throughout. For the same compound, the Potency result in assay [12] and in assay [13] was “inactive” throughout. Moreover, the result in [17] was inactive. The Potency in [14] is 71.1 µM (active).

As to `Cc1cc(CC(=O)O)n(C)c1C(=O)c1ccc(Cl)cc1`, the Potency result in [1], in [3], in assay [4], in assay [5], in assay [16] and in assay [8] was “inactive” in each case. Moreover, the Potency result in assay [9], in assay [10], in assay [11] and in assay [13] was “inactive” throughout. Moreover, the call in [17] was inactive. For the same compound, in [18], the max activation is -4.94% (inactive) and -11.5% (inactive).

Consider `CO[Si](CCCNCCN)(OC)OC`, for which the Potency result in assay [1], in assay [2], in [3], in [4], in assay [6] and in assay [16] was “inactive” in each case. Further, the Potency entry in [8], in assay [13] and in [14] was “inactive” throughout. Also, the compound was classed as inactive in assay [17]. The Potency is 5.53 µM (active) and inactive in assay [9]; 27.7 µM (active) and inactive in [10]; 62 µM (active) and inactive in assay [11]; 13.9 µM (active) and inactive in assay [12].

Consider `Nc1nc(N)c2nc(-c3ccccc3)c(N)nc2n1`, for which the Potency entry in [3], in assay [4], in assay [5], in assay [15], in assay [16] and in [7] was “inactive” throughout. Besides, the Potency entry in assay [8], in assay [10], in assay [11] and in [14] was “inactive” in each case. The Potency in [6] is 22.1 µM (active) and 19 µM (active); in [12] it was 49.1 µM (active) and 61.1 µM (active) and 26.6 µM (active); in assay [13], 64 µM (active) and inactive. Further, in assay [17], the call was inactive.

As to `CC/C(C)=N/O`, the Potency entry in assay [1], in assay [2], in assay [3], in assay [4], in assay [5] and in assay [6] was “inactive” in each case. Moreover, the Potency result in [16], in [8], in [9], in assay [10], in [11] and in assay [12] was “inactive” each time. The Potency result in assay [13] and in [14] was “inactive” throughout. The call in assay [17] was inactive.

Take `CC(CN1c2ccccc2Sc2ccccc21)N(C)C` (stereo unspecified): the Potency result in assay [1], in assay [5], in [15], in [6], in assay [16] and in assay [8] was “inactive” each time. In [10], the Potency result is “inactive”. Besides, the Potency is 61.8 µM (active) and 30.6 µM (active) in [2]; 69.3 µM (active) and 30.6 µM (active) and inactive in assay [4]; 44.7 µM (active) and 48.6 µM (active) in [7]; 61.1 µM (active) in assay [9]; 19.3 µM (active) and inactive in [12]; 8.05 µM (active) and 10 µM (active) and 7.76 µM (active) in assay [14]. Besides, the outcome in assay [17] was inactive.

On to `CCCCCCCCC(=O)O`, for which the Potency result in assay [1], in assay [3], in assay [4], in assay [5], in [15] and in assay [6] was “inactive” throughout. The Potency entry in assay [16], in assay [7], in assay [8], in assay [10], in assay [11] and in assay [12] was “inactive” each time. Moreover, the compound was classed as inactive in assay [17]. The Potency in assay [13] is 34.4 µM (active) and inactive; in [14] it was 30.7 µM (active).
